Compound activity (PubChem)
Most compounds without a hit are left out; they make up all but 1.3% or so of the library.
IL1B NFkB pot: enhances IL-1B driven NFkB nuclear translocation; hit rate 0.3% among 94,000; HUVEC IL-1B NFkB p65 nuclear translocation imaging; activation, % at 2 µM;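 active means activation above 40%, about the mean plus 3 SD, also judged a hit on visual image review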;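 further: percent activation is computed from the nuclear over cytoplasmic p65 intensity ratio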
IL1B cytotox: toxic to HUVEC cells under IL-1B stimulation | HUVEC cell count loss, Hoechst imaging, IL-1B stimulated | cell count reduction, % at 2 µM | hit rate 0.41% among 94,000;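 active means cell count reduction more than 3 SD above the screen-wide mean, cut at about 70% in these data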;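 further: normalized per plate to untreated control cells as the no-loss baseline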
LYP act: LYP (human) phosphatase activation; hit rate 0.11% among 96,000; activation, % at 2 µM; recombinant LYP, DiFMUP fluorescence; 0 = plate median, 100 = signal doubled; Q9Y2R2; AID 697;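 active means activation at 2 µM above a set limit, the mean plus 5 SD, cut at about 37% in these data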
Target sequence (Q9Y2R2 whole entry, looked up): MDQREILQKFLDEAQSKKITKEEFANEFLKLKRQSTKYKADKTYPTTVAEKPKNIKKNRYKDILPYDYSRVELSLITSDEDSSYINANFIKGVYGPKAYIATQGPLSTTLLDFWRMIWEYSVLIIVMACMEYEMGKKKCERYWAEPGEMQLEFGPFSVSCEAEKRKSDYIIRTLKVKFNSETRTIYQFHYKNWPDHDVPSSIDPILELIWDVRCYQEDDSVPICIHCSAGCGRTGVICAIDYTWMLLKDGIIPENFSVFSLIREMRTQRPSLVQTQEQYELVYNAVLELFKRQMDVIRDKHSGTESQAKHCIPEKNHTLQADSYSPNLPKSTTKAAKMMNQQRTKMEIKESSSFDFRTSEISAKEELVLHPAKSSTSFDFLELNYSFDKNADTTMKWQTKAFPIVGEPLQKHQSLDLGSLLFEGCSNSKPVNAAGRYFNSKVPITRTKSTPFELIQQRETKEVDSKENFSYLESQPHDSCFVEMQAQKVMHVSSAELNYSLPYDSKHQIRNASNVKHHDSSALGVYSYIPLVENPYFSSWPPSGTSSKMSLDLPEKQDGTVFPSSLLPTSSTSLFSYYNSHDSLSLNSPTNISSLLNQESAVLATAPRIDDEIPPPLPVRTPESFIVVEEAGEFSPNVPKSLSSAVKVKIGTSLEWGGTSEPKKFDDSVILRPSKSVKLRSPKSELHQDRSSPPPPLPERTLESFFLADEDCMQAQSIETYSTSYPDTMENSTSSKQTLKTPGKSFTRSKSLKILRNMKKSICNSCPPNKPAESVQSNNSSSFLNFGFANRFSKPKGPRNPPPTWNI
IL1B NFkB inh: blocks IL-1B driven NFkB nuclear translocation in HUVEC cells; HUVEC IL-1B NFkB p65 nuclear translocation imaging; inhibition, % at 2 µM; hit rate 0.43% among 94,000;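 active means inhibition above about 30% together with a positive call from visual inspection of the well image, limit read from the data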;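 further: nuclear over cytoplasmic p65 intensity ratio measured by imaging; 0% = IL-1B stimulated DMSO wells and 100% = unstimulated DMSO wells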
LYP inh 2: LYP (human) phosphatase inhibition; recombinant LYP catalytic domain, DiFMUP fluorescence; hit rate 0.21% among 96,000; inhibition, % at 2 µM;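 active means inhibition at 2 µM at or above a set limit, the screen mean plus 3 SD, cut at about 24% in these data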;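 further: 0% = DMSO with enzyme and 100% = enzyme fully blocked by orthovanadate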
LYP act confirm: confirmation of human LYP phosphatase activators; shares compounds with LYP act; Recombinant LYP, DIFMUP fluorescence, activation; zero set by plate's median compound well; 100 tested, under 10 active; activation, % at 2 µM; call rule not given here
An asterisk follows results filed as active; . = not tested or not shown.

SMILES | IL1B NFkB pot | IL1B cytotox | LYP act | IL1B NFkB inh | LYP inh 2 | LYP act confirm
COC(=O)c1cn(NC(=O)c2cccc(F)c2)c(=O)c2ccccc12 | 28.6 | 2.7 | 6.6 | -28.6 | -6.1 | .
CCCCOCCCNC(=O)CCCOc1ccccc1 | 16.9 | 93.3* | 4.0 | -16.9 | -3.4 | .
CCCOc1ccc(-c2cnc(N)s2)cc1 | 16.6 | -17.8 | 3.0 | -16.6 | 1.1 | .
Cc1ccc(CSCC(=O)N/N=C/c2sccc2C)cc1 | 24.6 | 0.3 | -0.3 | -24.6 | 3.2 | .
CCOC(=O)c1c(NC(=O)CSc2nnc(-c3ccncc3)n2Cc2ccco2)sc(C(C)=O)c1C | -38.2 | 0.8 | -5.5 | 38.2* | 6.0 | .
COc1ccc2c(c1)-c1c(ssc1=S)C(C)(C)N2 | -20.3 | 93.9* | -12.0 | 20.3 | 10.8 | .
Cc1ccc(NC(=O)C2CCCN2C(=O)Oc2ccccc2)cc1 (stereo unspecified) | 19.3 | -19.6 | 39.3* | -19.3 | -43.6 | 1.4
COc1cc(N(C)C)c(NC(C)=O)cc1C(=O)O | 9.8 | 84.8* | -1.4 | -9.8 | -1.5 | .
CC12C(=O)N(Cc3ccco3)C(=O)C1C1c3ccccc3C2c2ccccc21 (stereo unspecified) | 0.2 | -2.7 | 2.7 | -0.2 | -0.4 | .
CC(Oc1ccc(Cl)cc1Cl)c1nc(-c2ccc(NC(=O)c3ccco3)cc2)no1 (stereo unspecified) | -0.1 | -1.5 | 0.0 | 0.1 | 3.3 | .
COc1ccc(NS(=O)(=O)c2ccc(OCC(=O)N3CCOCC3)cc2)cc1 | -30.8 | -28.7 | -0.8 | 30.8* | -2.0 | .
COc1cccc(-c2nc(CS(=O)CC(=O)NCCCOC(C)C)c(C)o2)c1 (stereo unspecified) | -10.1 | -14.0 | -11.4 | 10.1 | 7.5 | .
Cn1c(/C=N/c2nc3ccccc3[nH]2)nc2ccccc21 | 3.5 | -36.7 | 1.7 | -3.5 | 1.0 | .
COc1cccc(SCc2noc(C(=O)NCC3CCCO3)c2C(=O)O)c1 (stereo unspecified) | 9.8 | -9.1 | 54.2* | -9.8 | -49.3 | 2.0
CNC(=O)c1sc(-c2ccc(Cl)cc2)nc1C | -14.9 | 75.2* | 5.6 | 14.9 | -8.3 | .
COC(=O)c1ccccc1Sc1c(/C=N/OC(=O)c2ccccc2)c(C(F)(F)F)nn1C | -44.5 | 30.4 | -0.4 | 44.5* | -2.3 | .
COc1cccc(NC(=O)CSc2nc3ccccc3cc2Cc2ccccc2)c1 | -3.6 | 9.0 | 0.2 | 3.6 | 2.2 | .
O=C(CSc1nnc(-c2ccccc2)n1Cc1ccco1)Nc1ccc2c(c1)OCCO2 | 4.6 | 1.4 | 4.5 | -4.6 | -6.9 | .
[O-][n+]1c2c(c3c4non(O)c4ccc31)CCCC2 | -23.3 | 87.6* | 0.8 | 23.3 | -0.2 | .
Cc1nnc(NC(=O)c2ccccc2F)s1 | 9.8 | 12.4 | 38.5* | -9.8 | -42.0 | 6.4
CCOC(=O)Nc1nnc(CCc2ccccc2)s1 | -100.7 | -4.9 | 6.6 | 100.7* | -7.0 | .
Cc1cccc(N(C)S(=O)(=O)c2ccc3[nH]cc(C(=O)N4CCOCC4)c(=O)c3c2)c1 | -1.4 | 14.0 | -3.2 | 1.4 | 3.2 | .
Nc1cc(N)nc(SCC(=O)c2ccccc2)n1 | -6.0 | -5.5 | 43.1* | 6.0 | -39.6 | 3.8
CCCc1nn(C)c2c1C(c1ccncc1)C(C#N)=C(N)O2 (stereo unspecified) | -9.8 | 31.4 | 56.7* | 9.8 | -57.0 | -1.9
O=C(C1COc2ccccc2O1)N1CCc2ccccc2C1 (stereo unspecified) | -5.1 | -14.4 | 9.6 | 5.1 | -9.0 | .
N#Cc1c(NC(=O)CSc2ncnc3sccc23)oc(-c2ccco2)c1-c1ccco1 | -2.0 | -5.5 | -13.0 | 2.0 | 13.1 | .
C=CCn1c(SCC(=O)NC2CCCCC2)nnc1C(C)NC(=O)c1cccs1 (stereo unspecified) | 13.0 | -54.4 | 5.8 | -13.0 | -10.7 | .
Cc1cccc2cc3c(N)c(C#N)sc3nc12 | -7.7 | 14.5 | 6.2 | 7.7 | -8.4 | .
Cc1cccc(CSc2ncc(CO)n2C)c1 | 9.9 | 3.8 | 37.9* | -9.9 | -41.3 | -4.0
